Experimental data taken from PubChem BioAssay AID686979 (National Center for Advancing Translational Sciences (NCATS), 2013).
Among all 420,000 compounds or so, about 50,000 (12%) were called active. Roughly 26% stayed inconclusive and do not appear here. The sample holds actives, similar compounds and a random draw of the others, so the mix is not that of the screen. Unmarked numbers belong to inactive results. Calls follow the shape of the dose curve; as a rule, active = well fitted inhibition curve with a large enough effect; inconclusive = small, poorly fitted or top-dose-only effect; inactive = flat fitted curve, though single readings scatter.

Test: qHTS for Inhibitors of human tyrosyl-DNA phosphodiesterase 1 (TDP1): qHTS in cells in presence of CPT; also: nearly all actives have a fitted effect of over 55% in size
Settings: chicken DT40 Tdp1-/-;hTDP1 cells + 20 nM CPT, ATP luminescence, 48 h; series mostly up to 46.2 µM; activity change, negative = growth inhibition: at the top concentration
Procedure, shortened: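 Chicken DT40 Tdp1-/- cells complemented with human TDP1, 400 cells/well, exposed to compounds plus 20 nM camptothecin for at least 48 h at 37 C; viability read as ATP content by CellTiter-Glo luminescence.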
% is scaled to controls: 0 for no effect and ±100 for the full control effect; potency is read from the fitted curve at half-maximal effect.

SMILES | Potency | activity change, negative = growth inhibition [%]
CC1(C)C[C@H]2C3=CCC4[C@@]5(C)CC[C@H](O)[C@](C)(CO)C5CC[C@@]4(C)[C@]3(C)C[C@@H](O)[C@@]2(CO)[C@@H](O)[C@@H]1O (some centres undefined) | – | -6.68
NC(=O)[C@H]1CC2(CC(c3cccc(NC(=O)[C@H]4CCC(=O)N4)c3)=NO2)CN1C(=O)c1ccccc1C(=O)c1ccccc1 (some centres undefined) | – | 0.837
CC1CC(NC(=O)/C(C#N)=C/c2ccc[nH]2)CC(C)(C)C1 (centres undefined) | 0.0184 µM (active) | –
COc1ccc(NC(=O)CC2C(=O)NC3CCCCC3N2C(=O)c2ccc(F)cc2)cc1 (centres undefined) | – | 3.64
COc1ccc(-c2ccc(Nc3ccc(S(=O)(=O)N4CCCC4)cc3)nn2)cc1OC | 16.4 µM (active) | –
Cc1nc2cc(NC(=O)NCc3ccccc3)ccc2o1 | – | -25.7
COc1ccc(CN(Cc2ccc(OC)cc2)C(=O)c2cccs2)cc1 | – | -25.3
Cc1ccc(C2CC(c3cccc(C)c3)n3nc(N)nc3N2)cc1 (centres undefined) | – | -24.1
OC(COc1ccc2ccccc2c1)Cn1cncn1 (centres undefined) | – | 4.84
Cc1[nH]n(-c2ccc([N+](=O)[O-])cc2)c(=O)c1C=NCCN1CCN(C(=O)c2ccccc2F)CC1 | 9.2 µM (active) | –
Cc1ccc(C(=O)Nc2nc(N)n(-c3ccccc3)n2)cc1 | – | -3.52
CCc1ccc(-c2nc(SCC(=O)NC3CCCC3)n[nH]2)cc1 | 25.9 µM (active) | –
O=C(Nc1ccccc1)C1CC(=O)n2c(nc3ccccc32)N1 (centres undefined) | – | -4.62
O=C(Oc1ccccc1Cl)c1ccc(N2CCOCC2)c([N+](=O)[O-])c1 | – | -13.1
Cc1cccc(C(=O)NCC(=O)OCC(=O)N2CC3(C)CC2CC(C)(C)C3)c1 (centres undefined) | – | 1.66
Cc1ccccc1Nc1nc(N)nc(COC(=O)CCC(=O)c2ccc(F)cc2)n1 | – | -18.4
CC1(C)S[C@@H]2[C@H](NC(=O)COc3ccccc3)C(=O)N2C1C(=O)OCc1ccccc1 (some centres undefined) | inactive | –
Cc1[nH]n(-c2ccc(Cl)cc2)c(=O)c1/C=N/n1c(C)nc2ccccc2c1=O | 20.6 µM (active) | –
CC(=O)Nc1ccc(-c2csc(NC(=O)Nc3ccccc3)n2)cc1 | 3.66 µM (active) | –
CCOC(=O)[C@@H]1[C@H]2COc3cc(OC)ccc3[C@@H]2N2C(=O)N(c3cccc(C)c3)C(=O)[C@@]12C | – | -19.9
COc1cccc2sc(NNC(=O)c3nc4ccccc4s3)nc12 | 5.17 µM (active) | –
Cc1ccc2nc(NC(=O)c3nc(SCc4ccccc4F)ncc3Cl)sc2c1 | – | 4.39
CC(C(=O)N(C)CC(=O)Nc1ccccc1C(F)(F)F)N1C(=O)c2ccccc2C1=O (centres undefined) | – | 8.73
O=S(=O)(Nc1ccc(OC(F)(F)F)cc1)c1cccc2nonc12 | – | -1.77
COc1cccc(NC(=O)CN(C)C(=O)CSC(=S)N2CCCC2)c1 | inactive | –

SMILES | Potency | activity change, negative = growth inhibition [%]
Cc1cc(NC(=O)CC(C)C)cc(-c2nc3ncccc3o2)c1O | – | -22.1
Oc1ccccc1/C=N/n1c(-c2cccs2)n[nH]c1=S | – | -9.02
Cc1cccc(C)c1N1CCN(S(=O)(=O)N2CCCCC2)CC1 | – | -11.1
COc1ccccc1C(=O)NC(=S)Nc1ccccc1N1CCCCC1 | – | -23.6
COC(=O)C(C)N=Cc1ccccc1 (centres undefined) | – | -12.3
COc1ccc(C(C)C)cc1S(=O)(=O)Nc1ncn[nH]1 | – | 6.77
COc1ccccc1/C=C/C(=O)OCC(=O)NC1CCCCCC1 | – | -22.8
O=C(CCS(=O)(=O)c1cc(Br)cc2c1N(C(=O)C1CC1)CC2)Nc1ccc(C(F)(F)F)cc1 | – | -13.6
CC(C)(C)S(=O)(=O)c1ccccc1-c1noc(-c2ccccc2)c1C(N)=O | – | 14.1
CCOc1cccc2cc(-c3cn4c(n3)sc3cc(C)ccc34)c(=O)oc12 | – | -17.8
O=C1C=C(c2ccnc3cc(Cl)ccc23)C[C@@H](c2ccc3c(c2)OCO3)C1 | 5.8 µM (active) | –
CC(=O)c1nn(-c2ccc(OC(F)(F)F)cc2)nc1Nc1ccccc1 | – | -15.7
O=C(CCN1C(=O)[C@@H]2Cc3ccccc3CN2C1=O)NCc1ccccc1 | – | -0.237
CCOCC(=O)Nc1sc2c(c1C(=O)OCC)CCCC2 | – | -28.4
COc1cc(C(F)(F)F)c(C(=O)N(C)c2ccc(Cl)cc2)cn1 | – | -27.9
O=C(NCCCN1CCCCC1)c1ccc2c(c1)NC(=O)C(N1CCOCC1)S2 (centres undefined) | – | -21.2
Cc1ccc(NC(=O)[C@H](Cc2ccccc2)NC(=O)CC[C@H]2O[C@@H](n3ccc(=O)[nH]c3=O)[C@H](O)[C@@H]2O)cc1C | – | -6.82
COc1ccc(-n2c(C)cc(C(=O)CSc3nnc(-c4cccs4)o3)c2C)cc1 | 16.4 µM (active) | –
CC(=O)c1c(C)[nH]c(C(=O)COc2ccc3c(C)cc(=O)oc3c2)c1C | 16.4 µM (active) | –
CC(=O)Oc1ccc(N(C(C)=O)S(=O)(=O)c2ccc3ccccc3c2)cc1Br | – | -21.1
CCSc1nnc(NC(=O)c2cc(=O)c3cc(C)c(C)cc3o2)s1 | – | -1.36
Cc1ccc(C(C)C)c(OCCSc2nc3ccccc3n2CC(=O)O)c1 | – | -6.59
O=C(Cc1ccc(S(=O)(=O)N2CCOCC2)s1)NCCOc1ccccc1F | – | -23.9
C/C(=N\NC(=O)c1ccoc1C)c1ccccc1O | 10.3 µM (active) | –
